Source: PubChem BioAssay (NCI)
Compounds without any hit were thinned out: in the full panel of roughly 83,000, 20% have a hit.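 Step 1: grow cells in 96-well plates. Step 2: add test compound at a single concentration. Step 3: incubate 48 h. Step 4: record percent growth.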 A number with no mark means an inactive call. Calls of active or inactive are those of the source. Rule for the calls: active = growth percent below 10; inactive = the rest.

Assays:
Experiment in all cases: NCI-60 one-dose screen, 48 h (100 = growth as untreated, 0 = no growth, -100 = all killed)
DU-145 prostate = conditions: 10 µM unless noted
K-562 leukemia = conditions: 10 µM unless noted
MALME-3M melanoma = conditions: 10 µM unless noted
MDA-MB-231 breast = conditions: 10 µM unless noted
RXF 393 renal = conditions: 10 µM unless noted
SF-268 CNS = conditions: 10 µM unless noted
SF-295 CNS = conditions: 10 µM unless noted
SF-539 CNS = conditions: 10 µM unless noted
UACC-257 melanoma = conditions: 10 µM
M14 melanoma = conditions: 10 µM unless noted
HCT-15 colon = conditions: 10 µM unless noted
HT29 colon = conditions: 10 µM unless noted
SNB-75 CNS = conditions: 10 µM unless noted
SNB-19 CNS = conditions: 10 µM unless noted
U251 CNS = conditions: 10 µM unless noted
PC-3 prostate = conditions: 10 µM unless noted
SK-MEL-5 melanoma = conditions: 10 µM unless noted
UACC-62 melanoma = conditions: 10 µM unless noted
LOX IMVI melanoma = conditions: 10 µM unless noted
SK-MEL-28 melanoma = conditions: 10 µM unless noted

Structure (SMILES) | growth (DU-145 prostate) | growth (K-562 leukemia) | growth (MALME-3M melanoma) | growth (MDA-MB-231 breast) | growth (RXF 393 renal) | growth (SF-268 CNS) | growth (SF-295 CNS) | growth (SF-539 CNS) | growth (UACC-257 melanoma) | growth (M14 melanoma) | growth (HCT-15 colon) | growth (HT29 colon) | growth (SNB-75 CNS) | growth (SNB-19 CNS) | growth (U251 CNS) | growth (PC-3 prostate) | growth (SK-MEL-5 melanoma) | growth (UACC-62 melanoma) | growth (LOX IMVI melanoma) | growth (SK-MEL-28 melanoma)
CCOC(=O)/C(F)=C/C1CC1C1CCCCC1 (centres undefined) | 105% | 117% | 97.9% | 98.6% | 108% | 102% | 103% | 94.3% | 120% | 98.9% | 102% | 111% | 95.2% | 98.5% | 105% | 102% | 99.8% | 95.5% | 98% | 100%
CCN1C/C(=N\S(=O)(=O)c2ccccc2)N(CC)C1=S | 117% | 98.8% | 100% | 104% | 117% | 104% | 103% | 102% | 97.6% | 99% | 101% | 108% | 91.3% | 98.2% | 97.4% | 110% | 102% | 95.2% | 99.3% | 104%
CC(C)=CCc1c(O)c(CC=C(C)C)c2c(c1O)C(=O)C1=C[C@@H]3C[C@H]4C(C)(C)O[C@@](C/C=C(\C)C(=O)O)(C3=O)[C@@]14O2 | -60.5% (active) | 5.16% (active) | -19.3% (active) | 29.8% | -82.2% (active) | 5.98% (active) | -9.35% (active) | -77.5% (active) | -38.2% (active) | 5.07% (active) | -30% (active) | -11.1% (active) | 33.7% | 41.6% | -71.9% (active) | 11.3% | -94.9% (active) | -22.3% (active) | -97% (active) | -11.2% (active)
Cn1cc(-c2nnc(N)nc2-c2cn(C)c3ccc(F)cc23)c2cc(F)ccc21 | 95.6% | 101% | 107% | 94.6% | 104% | 78.5% | 113% | 96.4% | 101% | 101% | 91.8% | 63.3% | 64.4% | 91% | 83.2% | 95.2% | 91% | 94.6% | 98.4% | 103%
C=C(C)[C@@H]1CC[C@]2(C)[C@H](CC=C3[C@@H]4CC(C)(C)CC[C@]4(C(=O)NCC#CCN4CCN(C)CC4)CC[C@]32C)[C@@]1(C)CCC#N | 63.4% | -7.15% (active) | 34.6% | 47.8% | 53.7% | 65.4% | 70.5% | 87.7% | 91.3% | -63.7% (active) | 21.4% | 26.8% | 67% | 72.5% | 53.6% | 37.3% | 53.4% | 79% | 12.3% | 96.9%
CCNC(=O)Oc1ccc(/C(=C(/C)c2ccc(Cl)cc2)c2ccc(OCCN(C)C)cc2)cc1 | 92.1% | 11.7% | 13.4% | 79.8% | 55.8% | 75.6% | 94.4% | 66% | 81% | 64.2% | 47% | 15.2% | 75.4% | 81.1% | 58.8% | 62.8% | 70.7% | 86.4% | 41.5% | 93.4%
Cn1cc(-c2nn3cc(-c4ccncc4)nc3s2)c2cc(Cl)ccc21 | 74.3% | -1.66% (active) | 48.2% | 73.5% | 75.9% | 67.9% | 35.1% | 82.1% | 89.1% | 52.5% | 5.44% (active) | 4.2% (active) | 88.6% | 83% | 56.6% | 14.6% | 55.7% | 54.5% | 39.4% | 88.1%
C#CCOc1ccc(C(Nc2cc(Cl)ccc2Cl)c2nnnn2C2CCCCC2)cc1 (centres undefined) | 97.7% | 83.5% | 101% | 73.7% | 92.6% | 83.4% | 80.7% | 95.3% | 102% | 92.2% | 86.4% | 92.7% | 95.1% | 86% | 82.7% | 76.9% | 95.4% | 66.7% | 97.7% | 107%
CCN(CC)CCCC(C)NCC(=O)NC(c1ccc2c(c1)OCO2)c1cc(Cl)c2cccnc2c1O (centres undefined) | 44.2% | 10.6% | 5.27% (active) | 35.5% | 67.5% | 22.7% | -53.3% (active) | 6.63% (active) | 76.6% | -9.39% (active) | 20.6% | 23.6% | – | 38.1% | 30.2% | 20.1% | -77.4% (active) | -17.6% (active) | -30.1% (active) | 46.5%
